Arbovirus inh: antivirals against arbovirus infection, primary screen, cell-based, full library, 10K replicate subset | inhibition, % at 10 µM | 200,000 compounds, 0.37% hits | arbovirus infection cell-based antiviral screen; in the data active means inhibition above about 30%
PKD1 kinase inh: inhibitors of human PKD1 kinase, biochemical, fluorescence polarization. PKD1 kinase fluorescence polarization assay. inhibition, % (concentration not given with the values). 200,000 compounds, 0.056% hits. AID 797, 2007; in the data active means inhibition above about 50%
Wee1 stabilizer: Wee1 degradation inhibitors, primary screen, cell-based, HeLa, Wee1K328M-luciferase, luminescence; AID 1321, 2008; HeLa Luc-Wee1K328M stability; 100% = proteasome inhibitor MG132 effect; reporter increase, % at 5 µM; 220,000 compounds, 1.2% hits;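 active means activation above the mean of all tested compounds plus 3 SD, set per screening run, cut at about 8.8% in these data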;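 further: cells exposed to compound for 20 h before luminescence read; 0% = DMSO alone and 100% = MG132 at 30 µM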
Target sequence (P30291 whole entry K328M): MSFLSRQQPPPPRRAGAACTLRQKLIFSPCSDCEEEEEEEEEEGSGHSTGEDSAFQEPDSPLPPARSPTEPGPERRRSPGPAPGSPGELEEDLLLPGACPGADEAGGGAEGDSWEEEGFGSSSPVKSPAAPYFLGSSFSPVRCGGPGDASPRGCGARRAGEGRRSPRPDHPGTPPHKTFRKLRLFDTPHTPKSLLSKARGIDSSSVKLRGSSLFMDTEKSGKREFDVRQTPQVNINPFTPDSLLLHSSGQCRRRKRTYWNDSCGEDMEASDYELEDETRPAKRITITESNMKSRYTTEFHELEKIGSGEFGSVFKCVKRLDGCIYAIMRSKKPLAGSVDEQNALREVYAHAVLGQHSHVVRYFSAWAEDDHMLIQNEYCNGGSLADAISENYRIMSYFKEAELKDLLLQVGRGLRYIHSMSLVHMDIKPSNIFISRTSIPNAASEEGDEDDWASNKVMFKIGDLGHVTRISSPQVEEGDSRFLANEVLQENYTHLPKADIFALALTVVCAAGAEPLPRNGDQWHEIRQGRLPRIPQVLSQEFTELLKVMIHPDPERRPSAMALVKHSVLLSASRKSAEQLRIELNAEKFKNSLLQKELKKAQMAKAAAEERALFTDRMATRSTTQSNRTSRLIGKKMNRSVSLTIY
HMGR II inh: inhibitors of E. faecalis class II HMGR, primary screen, biochemical, Enterococcus faecalis; inhibition, % at 10 µM; 190,000 compounds, 0.41% hits; purified E. faecalis HMGR, NADPH absorbance 340 nm kinetic;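 active means inhibition above a set limit, the median over all tested compounds plus 3 SD, cut at about 9.5% in these data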;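 further: enzyme runs in reverse so mevalonate oxidation gives rising NADPH absorbance; 0% = complete reaction with DMSO and 100% = background rate lacking mevalonate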
Hsp70 activator: Hsp70 transcriptional activators, primary screen, cell-based, HeLa, Hsp70 promoter luciferase, luminescence, 10 µM. HeLa Hsp70 promoter luciferase reporter; scaled: vehicle 0, proteasome-inhibitor control 100%. activation, % at 10 µM. 200,000 compounds, 0.04% hits. AID 1203, 2008;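 active means activation above the mean across all tested compounds plus 3 SD, cutoff set per campaign, cut at about 5.5% in these data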;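 further: 100% = MG132 at 30 µM as the positive control and 0% = DMSO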
Active calls of the source: *; . = no result given. Compounds with a hit are over-represented: about 2% of the library has one in this group of screens.

SMILES | Arbovirus inh | PKD1 kinase inh | Wee1 stabilizer | HMGR II inh | Hsp70 activator
CCN(Cc1ccncc1)C(=O)CCc1nnc(CCC2CCCCC2)o1 | 4 | -8 | 0 | 12* | 0
Cc1ccc(-n2ncc3c(=O)n(CC(=O)N4CCN(c5ccccc5)CC4)cnc32)cc1C | -7 | -7 | 4 | -2 | 0
O=C(COC(=O)CCc1c[nH]c2ccccc12)NC1CCS(=O)(=O)C1 (configuration not stated) | 10 | -2 | 3 | 15* | 0
Cc1cc(/N=C/N(C)C)on1 | -2 | -4 | -1 | -1 | 0
CCN(Cc1ccncc1)C(=O)CCc1nnc(CCc2ccccc2OC)o1 | -1 | 4 | 2 | -10 | 0
CC(C)(C)OC(=O)N1CCC(CNC(=O)Nc2ccccc2)CC1 | . | . | -2 | . | .
COc1ccc(O)c(CNc2ccccc2F)c1 | 4 | -3 | 4 | -1 | 0
Cc1ccc(-n2cnc3sc(C)c(C)c3c2=O)cc1 | -7 | 11 | -1 | 13* | 0
Cc1ccc(CN(c2ccc(C(=O)N3CCOCC3)cc2)S(C)(=O)=O)cc1 | 13 | -16 | 10.0* | -1 | 0
COC(=O)c1sccc1NC(=O)CNC(=O)c1ccccc1 | 4 | -3 | -2 | -4 | 0
CCCCNC(=O)C1CC(c2c(Cl)cccc2Cl)=NO1 (configuration not stated) | 1 | -6 | -3 | -1 | 0
COc1ccc(-c2csc(NC(=O)c3cc(=O)c4ccccc4o3)n2)cc1OC | 2 | 2 | 5 | -4 | 0
Cc1ccc(Nc2n[nH]c(C)c2[N+](=O)[O-])cc1 | 0 | 6 | 1 | 0 | 0
O=C(CNC1CCCCCC1)Nc1ccccc1N1CCCCC1 | -1 | 1 | 8.9* | 0 | 0
O=C(N/N=C/c1coc2ccccc2c1=O)c1ccccc1 | 4 | -6 | 0 | -3 | 1
Cc1ccsc1/C=N\NC(=O)c1n[nH]c2c1CCC2 | -8 | -5 | 4 | 0 | 0
CCO[C@H]1OC(C(=O)Nc2ccccc2)=C[C@@H](c2ccc(Br)cc2)[C@@H]1CCCO | -19 | 6 | 6 | -4 | 0
O=C(COc1ccc(Br)cc1Br)NC(=S)Nc1cccc(CO)c1 | 10 | -21 | 11* | 0 | 0
CCCn1c(N)c(N2CCCCC2)c(=O)n(CC(=O)Nc2ccc(OC(F)(F)F)cc2)c1=O | -3 | -3 | 0 | -5 | 0
CCN(CC)/C(=N/S(=O)(=O)c1ccc(C)cc1)c1ccccc1 | -3 | 1 | 10.0* | -2 | 0
O=c1c2ccccc2nnn1Cc1ccc2ccccc2c1 | -2 | 7 | -1 | -2 | 0
COC(=O)C1=C(C(=O)OC)C(c2ccccc2O)c2sc(=O)[nH]c2S1 (configuration not stated) | -8 | 0 | 0 | 2 | 0
O=S(=O)(Nc1cccc(-c2nnco2)c1)c1ccc(F)cc1F | . | . | -1 | . | .
Cc1nnc(SCC(=O)N2CCc3ccccc32)s1 | 39* | -6 | 0 | -2 | 0
Cc1ccc(CC(=O)NCCC(=O)O)cc1 | . | . | 1 | . | .
SMILES | Arbovirus inh | PKD1 kinase inh | Wee1 stabilizer | HMGR II inh | Hsp70 activator
CCOC(=O)N1CCN(C(=O)c2cc3c(s2)-c2ccc(Cl)cc2S(=O)(=O)C3)CC1 | -1 | 2 | 10* | -2 | 0
COc1ccc(/C=C2\CCc3c2nc2ccccc2c3C(=O)O)cc1OC | . | . | 6 | . | .
C#CCOCCOCCOCCNc1nc(N2CCN(C(=O)[C@H](C)n3cc(CCCN=C(N)N)nn3)CC2)nc(N2CCN(C(=O)[C@H](CCCCN)n3cc(CCCC)nn3)CC2)n1 | 0 | -6 | -3 | 10* | 0
O=C(CCC(=O)N1CCc2ccccc21)N1CCc2ccccc21 | . | 2 | -2 | . | 0
S=C(NC1CCCCC1)N1CCN(c2ccccn2)CC1 | -3 | -8 | 4 | 0 | 0
O=c1oc2c(O)c(O)cc3c(=O)oc4c(O)c(O)cc1c4c23 | -32 | 12 | 1 | 24* | 0
COc1cccc2cc(C(=O)OCC(=O)NCc3ccc4c(c3)OCO4)c(=O)oc12 | . | . | 2 | . | .
CCOC(=O)C1=C(N)n2c(s/c(=C\c3cccnc3)c2=O)=C(C(=O)OC)C1c1cccnc1 (configuration not stated) | . | -3 | 10* | . | 0
CCC(C)Sc1nc2c(c(=O)[nH]1)C(c1cccs1)C1=C(CCCC1=O)N2 (configuration not stated) | 33* | -4 | 2 | 7 | 0
COc1ccc(OC)c(Nc2nc(-c3sc(NC(=O)c4ccccc4)nc3C)cs2)c1 | -25 | -8 | 0 | 11* | 0
Cn1ccnc1SCC(=O)Nc1cccc(S(=O)(=O)N2CCCCCC2)c1 | 0 | -1 | 5 | -11 | 0
Cc1ccc(-c2cc(C(F)(F)F)n3ncc(C(=O)N4CCN(C)CC4)c3n2)cc1 | -6 | -11 | 9.2* | 0 | 0
O=C1c2ccccc2C(=O)N1CNc1ccccc1 | 5 | 1 | 14* | 3 | 0
Clc1ccc(-c2nc3ccccc3[nH]2)cn1 | . | . | 6 | . | .
Cc1ccc(NC(=S)NC(=O)c2ccccc2)cc1NC(=S)NC(=O)c1ccccc1 | . | . | 1 | . | .
COC(=O)CSc1ccc(S(=O)(=O)N2CCOCC2)cc1[N+](=O)[O-] | -3 | 0 | 9.3* | -2 | 0
Fc1ccc(-c2csc3[n+]2CCS3)cc1 | 2 | 2 | -1 | 17* | 0
Cn1c(N)c(S(=O)(=O)N2CCN(Cc3ccccc3)CC2)c(=O)n(C)c1=O | 4 | -4 | 2 | -4 | 0
COCC(C)n1c(SCc2nc3ccccc3c(=O)[nH]2)nc2ccccc2c1=O (configuration not stated) | 45* | 3 | -2 | -3 | 0
COc1ccc(Cl)cc1NC(=O)C1COc2ccccc2O1 (configuration not stated) | 32* | 1 | 1 | -5 | 0
CCOc1nc(C)ccc1-c1noc(-c2ccccn2)n1 | 1 | -13 | 2 | -1 | 0
Cc1ccc(CN2CCCC(CO)(Cc3ccccc3C)C2)s1 (configuration not stated) | 1 | -6 | 8.9* | -5 | 0
Oc1c(Br)cc(C2N=C(c3ccccc3)NO2)cc1Br (configuration not stated) | 33* | 2 | 1 | 0 | 0
Cc1ccc(C)c(OCCCC(C)(C)C(=O)O)c1 | 6 | -9 | -2 | 9.6* | 0
CC(OC(=O)CCc1nc2ccccc2[nH]c1=O)C(=O)c1ccccc1 (configuration not stated) | 2 | -3 | 3 | -2 | 0
O=C(c1cccc([N+](=O)[O-])c1)c1ccc2c(c1)C(=O)N(c1c[nH]c(=O)[nH]c1=O)C2=O | -1 | -2 | 3 | -6 | 0

From PubChem
